The record followed here is PubChem BioAssay (NCATS).

Records with an inconclusive call do not appear. The source made the active and inactive calls. Calls follow the shape of the dose curve; as a rule, active = well fitted curve in the direction sought with a large enough effect; inconclusive = small, poorly fitted or top-dose-only effect, or another doubt; inactive = no such curve, though single readings can be large; an effect the other way counts as inactive or inconclusive.

Assay [1] in a line: qHTS to identify inhibitors of the type 1 interferon - major histocompatibility complex class I in skeletal muscle: primary screen against the NCATS Pharmaceutical Collection (AID 1347407).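 Also: luminescence of HiBiT knocked into endogenous HLA-B as interferon-induced MHC class I level.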 Also: potency is read from the fitted curve at half-maximal effect. The gist of the method:
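Immortalized human myoblasts (C25cl48) with HiBiT knocked into endogenous HLA-B*08:01 were stimulated with 4 ng/ml IFN-beta and treated with compounds (8-point, 1:5, top 46 uM final) for 24 h at 37 C; HiBiT lytic luminescence read.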
(In general: qHTS replaces the single test concentration by a dilution series.)

For assay [2], the target named is Protein phosphatase 1D (Homo sapiens) (UniProt O15297). The assay can be described thus: RapidFire Mass Spectrometry qHTS Assay for Modulators of WT P53-Induced Phosphatase 1 (WIP1) (AID 1347424).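 Also: amount of dephosphorylated VEPPL-S-QETFS peptide product formed by WIP1; series mostly up to about 63 µM.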 The method, boiled down:
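WIP1 (10 nM final) was preincubated 1 h at room temperature with compounds in Tris-HCl pH 7.5, 30 mM MgCl2, TCEP, EGTA, BSA; 2 uM VEPPL-pS-QETFS phosphopeptide was added for 5 min, quenched with formic acid, and dephosphorylated product quantified by RapidFire MS.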

Assay [3] has the same target. The assay can be described thus: Rhodamine-PBP qHTS Assay for Modulators of WT P53-Induced Phosphatase 1 (WIP1) (AID 1347425). The gist of the method: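 5 nM WIP1 + 10 uM Rh-PBP, 50 mM Tris pH 7.5, 30 mM MgCl2, 1 mM TCEP, 0.1 mM EGTA, BSA; cpds pinned, 1 hr RT; + 10 uM phosphopeptide; fluorescence 1-min reads x 11 min; delta = f1 - f0.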
Assay [4] in a line: Primary qHTS for inhibitors of La Crosse Virus (LACV) - induced cell death in SH-SY5Y cells (AID 1508616).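 Also: top concentration of the series differs between compounds; higher means more rescue of cells from virus-induced death.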 The gist of the method: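 SH-SY5Y cells (6000/well) plated 24 h, then given compounds by pin transfer and LACV at 0.01 MOI for 6 days at 37C. Viability measured by ATPLite luminescence, normalized to infected DMSO and uninfected DMSO.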
In assay [5] the target is Calcium and integrin-binding protein 1 (Homo sapiens) (UniProt Q99828). The assay can be described thus: Primary qHTS for Identification of Calcium Integrin Binding Protein 1 (CIB1) Competitor (AID 1508620).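 Also: GST tagged CIB1 binding a fluorescein labelled alphaIIb integrin peptide tracer; top concentration of the series differs between compounds.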 The gist of the method:
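Fluorescence polarization competition: CIB1-GST (1 uM final) preincubated with compound 15 min at room temperature, then FITC-labeled alphaIIb peptide (100 nM final) added for another 15 min. Polarization read at Ex 480/Em 540.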

The nature of assay [6]: Primary qHTS for small molecule stabilizers of the endoplasmic reticulum resident proteome: Secreted ER Calcium Modulated Protein (SERCaMP) assay (AID 1508630). The method, boiled down:
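GLuc-SERCaMP-expressing SH-SY5Y cells, pretreated 16 h with compound, are challenged with thapsigargin to empty ER calcium stores; after 4 h, coelenterazine is added directly to the medium and luminescence is imaged.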

Chain of Calcium and integrin-binding protein 1 (Homo sapiens) (Q99828 whole entry, looked up): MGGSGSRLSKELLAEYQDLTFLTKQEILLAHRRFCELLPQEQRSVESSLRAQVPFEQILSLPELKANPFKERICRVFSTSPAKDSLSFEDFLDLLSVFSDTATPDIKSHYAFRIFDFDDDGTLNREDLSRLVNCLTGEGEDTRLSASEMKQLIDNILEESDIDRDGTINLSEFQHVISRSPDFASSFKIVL
Chain of Protein phosphatase 1D (Homo sapiens) (O15297 whole entry, looked up): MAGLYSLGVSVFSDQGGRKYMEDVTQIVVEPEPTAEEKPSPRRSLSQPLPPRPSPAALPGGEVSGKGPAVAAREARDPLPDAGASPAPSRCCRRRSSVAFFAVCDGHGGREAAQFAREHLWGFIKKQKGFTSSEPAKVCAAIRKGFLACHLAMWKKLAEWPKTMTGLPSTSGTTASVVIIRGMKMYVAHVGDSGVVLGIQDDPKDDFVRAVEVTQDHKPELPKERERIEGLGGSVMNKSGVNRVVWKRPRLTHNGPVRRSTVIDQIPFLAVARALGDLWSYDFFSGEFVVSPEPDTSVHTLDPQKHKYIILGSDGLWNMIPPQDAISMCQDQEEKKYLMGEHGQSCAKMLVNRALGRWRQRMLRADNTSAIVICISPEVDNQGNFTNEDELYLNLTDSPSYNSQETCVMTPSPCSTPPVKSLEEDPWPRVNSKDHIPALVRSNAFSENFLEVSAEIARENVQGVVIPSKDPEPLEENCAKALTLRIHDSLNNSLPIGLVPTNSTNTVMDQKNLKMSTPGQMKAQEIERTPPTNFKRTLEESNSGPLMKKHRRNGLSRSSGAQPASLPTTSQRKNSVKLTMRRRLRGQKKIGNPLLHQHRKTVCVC

Regarding `COC(=O)[C@@H]1CC2=CC(=O)CC[C@]2(C)[C@@]23O[C@@H]2C[C@@]2(C)[C@@H](CC[C@@]24CCC(=O)O4)[C@H]13`, the Potency result in assay [1], in assay [2], in assay [4], in assay [5] and in assay [6] was “inactive” in each case. Further, in assay [3], the compound was classed as inactive.

With `O=C(OCC(O)CO)c1ccccc1Nc1ccnc2cc(Cl)ccc12` (stereo not given), the Potency entry in assay [1], in assay [2], in assay [4], in assay [5] and in assay [6] was “inactive” in each case. In addition, the result in assay [3] was inactive.

On to `CC(Cc1ccccc1)(NC(=O)CN)c1ccccc1` (stereo not given), for which the Potency result in assay [1], in assay [2], in assay [4], in assay [5] and in assay [6] was “inactive” each time. The compound was classed as inactive in assay [3].

As to `O=C1OC2(c3ccc(O)cc3Oc3cc(O)ccc32)c2ccccc21`, the Potency result in assay [1], in assay [2], in assay [4], in assay [5] and in assay [6] was “inactive” throughout. In addition, the call in assay [3] was inactive.

As to `COc1cc2c(cc1OC)[C@@H]1CC(=O)[C@@H](CC(C)C)CN1CC2`, the Potency entry in assay [1], in assay [2], in assay [4], in assay [5] and in assay [6] was “inactive” each time. Further, in assay [3], the outcome was inactive.

As to `Oc1c(I)cc(I)c2cccnc12`, the Potency result in assay [1], in assay [2], in assay [5] and in assay [6] was “inactive” throughout. Besides, in assay [3], the call was inactive.

On to `CC(C)n1nc(-c2cc3cc(O)ccc3[nH]2)c2c(N)ncnc21`, for which the Potency in assay [1] was 4.7 µM (active). Further, the Potency entry in assay [2], in assay [4], in assay [5] and in assay [6] was “inactive” each time. Also, the call in assay [3] was inactive.

For the compound `C=CCc1ccc(O)c(OC)c1`, the Potency entry in assay [1], in assay [2], in assay [4], in assay [5] and in assay [6] was “inactive” in each case. For the same compound, the result in assay [3] was inactive.

Regarding `CC1(C)O[C@@H]2[C@@H](CO[C@@]3(COS(N)(=O)=O)OC(C)(C)O[C@@H]23)O1`, the Potency result in assay [1], in assay [2], in assay [4], in assay [5] and in assay [6] was “inactive” each time. Also, the call in assay [3] was inactive.

Regarding `CCN(CCCCOC(=O)c1ccc(OC)c(OC)c1)C(C)Cc1ccc(OC)cc1` (stereo not given), the Potency result in assay [1], in assay [2], in assay [5] and in assay [6] was “inactive” each time. Also, the result in assay [3] was inactive.

In the case of `Oc1ccc(Cl)c2cccnc12`, the Potency entry in assay [1], in assay [2], in assay [4] and in assay [6] was “inactive” in each case. Besides, the compound was called inactive in assay [3].

As for `CC(=O)N(O)CCCCCNC(=O)CCC(=O)N(O)CCCCCNC(=O)CCC(=O)N(O)CCCCCN`, the Potency result in assay [1], in assay [2], in assay [5] and in assay [6] was “inactive” in each case. In addition, the compound was called inactive in assay [3].

With `CO/N=C1\CN(c2nc3c(cc2F)c(=O)c(C(=O)O)cn3C2CC2)CC1CN` (stereo not given), the Potency entry in assay [1], in assay [2], in assay [4], in assay [5] and in assay [6] was “inactive” each time. Moreover, the call in assay [3] was inactive.

Turning to `CCN1CCCC1=O`, the Potency entry in assay [1], in assay [2] and in assay [5] was “inactive” throughout. Besides, in assay [3], the compound was classed as inactive.

Consider `O=c1c(-c2ccccc2)c1-c1ccccc1`, for which the Potency entry in assay [1], in assay [2], in assay [5] and in assay [6] was “inactive” throughout. Further, in assay [3], the outcome was inactive.

Turning to `CC(=O)Nc1c(I)cc(I)c(C(=O)O)c1I`, the Potency result in assay [1], in assay [2], in assay [5] and in assay [6] was “inactive” throughout. In addition, the compound was called inactive in assay [3].

Regarding `CC(O)(P(=O)(O)O)P(=O)(O)O`, the Potency entry in assay [1], in assay [2], in assay [4], in assay [5] and in assay [6] was “inactive” each time. Further, in assay [3], the result was inactive.

With `c1ccc(OCc2ccc(CCCN3CCOCC3)cc2)cc1`, the Potency entry in assay [1], in assay [2], in assay [4], in assay [5] and in assay [6] was “inactive” each time. The call in assay [3] was inactive.

On to `Cc1cccc(C)c1NC(=O)CN1CCN(CCCC(c2ccc(F)cc2)c2ccc(F)cc2)CC1`, for which the Potency result in assay [1], in assay [2], in assay [4], in assay [5] and in assay [6] was “inactive” in each case. Besides, the compound was called inactive in assay [3].

In the case of `Cc1ccnc(NS(=O)(=O)c2ccc(N)cc2)n1`, the Potency entry in assay [1], in assay [2], in assay [4] and in assay [6] was “inactive” each time. Also, the call in assay [3] was inactive.

In the case of `CCOC(=O)/C=C(C)/C=C/C=C(C)/C=C/c1c(C)cc(OC)c(C)c1C`, the Potency result in assay [1], in assay [2], in assay [4], in assay [5] and in assay [6] was “inactive” throughout. Further, the compound was called inactive in assay [3].

Take `Cc1c(C(C)C)c(=O)n(-c2ccccc2)n1C`: the Potency result in assay [1], in assay [2], in assay [4], in assay [5] and in assay [6] was “inactive” each time. In addition, the compound was called inactive in assay [3].

Take `CC1(C)O[C@@H]2C[C@H]3[C@@H]4C[C@H](F)C5=CC(=O)C=C[C@]5(C)[C@H]4[C@@H](O)C[C@]3(C)[C@]2(C(=O)CO)O1`: the Potency entry in assay [1], in assay [2], in assay [4], in assay [5] and in assay [6] was “inactive” throughout. The compound was classed as inactive in assay [3].

As to `CN(C/C=C/c1ccccc1)Cc1cccc2ccccc12`, the Potency result in assay [1], in assay [2], in assay [4], in assay [5] and in assay [6] was “inactive” each time. Moreover, in assay [3], the compound was called inactive.
